Screening data from PubChem.
ROC1-CUL1 inh: human ROC1-CUL1 E3 ligase inhibition; P62877+Q13616; in vitro K48 di-Ub FRET, acceptor:donor ratio, 45 min; inhibition, % at 10 µM; hit rate 0.6% among 140,000; in the data active = inhibition above about 25%
Target sequence (P62877 whole entry, looked up): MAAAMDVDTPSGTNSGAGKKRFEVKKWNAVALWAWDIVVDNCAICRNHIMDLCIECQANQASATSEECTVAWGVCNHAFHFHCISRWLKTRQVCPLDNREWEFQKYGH
Target sequence (Q13616 whole entry, looked up): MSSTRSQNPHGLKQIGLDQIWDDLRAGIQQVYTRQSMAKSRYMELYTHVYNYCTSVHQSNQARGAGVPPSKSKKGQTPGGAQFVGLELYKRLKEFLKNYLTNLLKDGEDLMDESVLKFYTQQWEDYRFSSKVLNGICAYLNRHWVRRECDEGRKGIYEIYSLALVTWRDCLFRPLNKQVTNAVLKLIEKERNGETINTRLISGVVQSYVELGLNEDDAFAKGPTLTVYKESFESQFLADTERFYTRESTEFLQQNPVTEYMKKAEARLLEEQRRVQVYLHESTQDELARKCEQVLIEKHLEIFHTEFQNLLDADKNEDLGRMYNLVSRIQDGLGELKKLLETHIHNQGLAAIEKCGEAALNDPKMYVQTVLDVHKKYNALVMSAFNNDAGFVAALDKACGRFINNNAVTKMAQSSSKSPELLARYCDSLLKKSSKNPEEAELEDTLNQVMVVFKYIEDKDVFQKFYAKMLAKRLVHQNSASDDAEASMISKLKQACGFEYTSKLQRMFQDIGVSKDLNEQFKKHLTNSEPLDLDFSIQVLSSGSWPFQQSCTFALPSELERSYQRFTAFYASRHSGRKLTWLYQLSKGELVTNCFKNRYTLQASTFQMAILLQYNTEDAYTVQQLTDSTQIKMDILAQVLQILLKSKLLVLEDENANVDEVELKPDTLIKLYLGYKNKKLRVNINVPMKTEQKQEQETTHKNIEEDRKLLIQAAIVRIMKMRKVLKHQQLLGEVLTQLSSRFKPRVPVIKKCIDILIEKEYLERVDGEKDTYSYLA
The depositor's hits bear a star. This is one part of a sample in which hits are shown more often than they occur.

How did CCN1/C(=C\C=C/C2C=Cc3ccccc3N2CC)C=Cc2ccccc21 (stereo not given) do in these assays?
ROC1-CUL1 inh: 57*

How did CCCC(C)NC(=O)CCCc1ccccc1 (stereo not given) do in these assays?
ROC1-CUL1 inh: -9

How did COC(=O)c1ccc2ncccc2c1 do in these assays?
ROC1-CUL1 inh: -16

What do the screens show for `O=C1OC(c2ccccc2)=NC1=C(Cl)Cl`?
ROC1-CUL1 inh: -1

How did COc1ccc(S(=O)(=O)Nc2cc(Sc3ncn[nH]3)c(O)c3ccccc23)cc1 do in these assays?
ROC1-CUL1 inh: 97*

How did COc1ccc(S(=O)(=O)Nc2ccccn2)cc1C(=O)NC1CCCCC1 do in these assays?
ROC1-CUL1 inh: 0

How did CCNS(=O)(=O)c1ccc(OC)c(C(=O)N2CCOCC2)c1 do in these assays?
ROC1-CUL1 inh: -5

Results for O=C(N1CCc2ccccc2C1)N1c2ccccc2Sc2ccccc21 ?
ROC1-CUL1 inh: 1

Results for CC(=O)c1cccc(NC2NS(=O)(=O)C3CCCCC23)c1 (stereo not given) ?
ROC1-CUL1 inh: 0

What do the screens show for `COC(=O)COc1ccccc1/C=C1/C(=O)N(c2ccc(Cl)cc2)C(=S)N1C`?
ROC1-CUL1 inh: -9

What do the screens show for `O=C(O)C#CC12CC3CC(CC(C3)C1)C2`?
ROC1-CUL1 inh: 0

Results for COc1ccc(C(=O)Nc2nc3c(s2)Cc2cc(OC)ccc2-3)cc1 ?
ROC1-CUL1 inh: 40*

Results for Cc1ccccc1CCC1CCCN(C(=O)c2ccc(CN(C)C)o2)C1 (stereo not given) ?
ROC1-CUL1 inh: 0

What do the screens show for `O=C1C2C3C=CC(C2C(=O)N1c1ccc(CCO)cc1)C1C(=O)N(c2ccc(CCO)cc2)C(=O)C31` (stereo not given)?
ROC1-CUL1 inh: 3

Results for CCN1/C(=c2/s/c(=C3/C(=O)N(c4ccccc4)C(=S)N3c3ccccc3)n(CC)c2=O)Sc2ccccc21 ?
ROC1-CUL1 inh: 9

Results for CCCN1CCN(CCCNC(=O)c2ccc3c(c2)sc2nc(-c4ccc(OCC)cc4)cn23)CC1 ?
ROC1-CUL1 inh: -62

Results for Cc1ccc(NC(=O)CSc2nc(C(F)(F)F)cc(=O)[nH]2)cc1C ?
ROC1-CUL1 inh: 6

Results for COc1ccc(Cc2nc3ccc(C(=O)NCC4(C)COC4)cc3o2)cc1OC ?
ROC1-CUL1 inh: -2

How did COC(=O)C1CCc2nc3cc(-c4ccc(OC)cc4)sc3c(=O)n21 (stereo not given) do in these assays?
ROC1-CUL1 inh: 5

Results for O=C1/C(=C\c2cnn(-c3ccccc3)c2)CCC/C1=C/c1cnn(-c2ccccc2)c1 ?
ROC1-CUL1 inh: 2

What do the screens show for `CCCC(=O)Nc1cc(Cl)ccc1OC`?
ROC1-CUL1 inh: 2

Results for COc1ccc(OC)c(NC(=O)CN(Cc2ccc(C)cc2)S(=O)(=O)c2ccccc2)c1 ?
ROC1-CUL1 inh: -5

What do the screens show for `O=C(CN1C(=O)S/C(=C\c2ccco2)C1=O)c1ccc(Br)cc1`?
ROC1-CUL1 inh: -1

Results for CC(C)(C)OC1CC(O)CC2C(=O)c3c(O)ccc(O)c3C(=O)C12 (stereo not given) ?
ROC1-CUL1 inh: 15

What do the screens show for `O=C(C1CCCN1C(=O)OCc1ccccc1)N1CCCCCC1` (stereo not given)?
ROC1-CUL1 inh: -6

How did CC(=O)N1/C(=C/c2ccc(O)cc2)C(=O)c2ccccc21 do in these assays?
ROC1-CUL1 inh: 60*

How did O=C(OC1=CC(=O)c2ccccc2C1=O)c1ccccc1 do in these assays?
ROC1-CUL1 inh: -17

Results for CCOc1ccc(C(Cc2ccccc2)NC(=O)c2ccccc2F)cc1OCC (stereo not given) ?
ROC1-CUL1 inh: 5

Results for CCc1ccc(OCCSc2nnc(C)c(=O)[nH]2)cc1 ?
ROC1-CUL1 inh: 7

Results for O=C(Nc1ccc(S(=O)(=O)Nc2ccc(Cl)nn2)cc1)c1ccc(COc2cc(Cl)ccc2Cl)o1 ?
ROC1-CUL1 inh: 35*

What do the screens show for `CCC1CCCCN1S(=O)(=O)c1ccc(Br)c(OC)c1` (stereo not given)?
ROC1-CUL1 inh: -6

What do the screens show for `COc1ccc(NS(=O)(=O)Cc2ccccc2F)cc1Cl`?
ROC1-CUL1 inh: 1

Results for O=C(N=C1CN=C2C=CC=CN2C1=O)c1ccco1 ?
ROC1-CUL1 inh: 0

What do the screens show for `CC(OC1CC(=O)CC2C(=O)c3c(O)ccc(O)c3C(=O)C12)c1ccc2ccccc2c1` (stereo not given)?
ROC1-CUL1 inh: 97*

Results for CCOc1cc(C=C2C(=O)NC(=S)NC2=O)cc(Br)c1OCc1ccc(C(=O)O)cc1 ?
ROC1-CUL1 inh: 4

How did Cc1cccc(N2NC(=O)/C(=C/c3ccc(-c4ccc(S(N)(=O)=O)cc4)o3)C2=O)c1 do in these assays?
ROC1-CUL1 inh: 32*

Results for CC(=O)C1=NC(=O)c2ccccc2C1O (stereo not given) ?
ROC1-CUL1 inh: 53*

Results for Cc1ccc(/C=C2/C(=O)N(C)C(=S)N2C)cc1 ?
ROC1-CUL1 inh: -7

What do the screens show for `Cc1ccccc1OCC(=O)NNc1ccc([N+](=O)[O-])cc1[N+](=O)[O-]`?
ROC1-CUL1 inh: 36*

What do the screens show for `Cc1cc(Br)ccc1S(=O)(=O)N1CCC(C(N)=O)CC1`?
ROC1-CUL1 inh: -5

Results for CC(C)(C)c1ccc(CN2C(=O)CC3(CCCc4ccccc43)C2=O)cc1 (stereo not given) ?
ROC1-CUL1 inh: 4

Results for Cn1c(=O)n(C)c2cc(S(=O)(=O)N3CCOc4ccccc43)c(Cl)cc21 ?
ROC1-CUL1 inh: 11

What do the screens show for `Cc1ccc(C)c(-n2nnc(C(=O)N(C)c3ccccc3)c2C)c1`?
ROC1-CUL1 inh: 12

What do the screens show for `O=C1CCCN1CC(=O)N1CCc2onc(-c3ccc(-c4ccccc4)cc3)c2C1`?
ROC1-CUL1 inh: 2

What do the screens show for `O=C(Nc1ccc(N2CCCC2)c(Cl)c1)c1cccc2ccccc12`?
ROC1-CUL1 inh: 2

What do the screens show for `Nc1cnccc1-n1nnc2ccccc21`?
ROC1-CUL1 inh: -6

How did CCOC(=O)C1(Cc2ccc(F)cc2)CCCN(C(=O)c2ccnn2C)C1 (stereo not given) do in these assays?
ROC1-CUL1 inh: 2

What do the screens show for `CC(=O)NS(=O)(=O)c1ccc(Br)cc1`?
ROC1-CUL1 inh: -3

Results for CC(=O)c1ccccc1-c1ccccc1C(C)=O ?
ROC1-CUL1 inh: 13

How did Cc1ccc(-c2csc(NC(=O)c3ccc(Cl)cc3)c2C(=O)O)cc1 do in these assays?
ROC1-CUL1 inh: 3

Results for Cc1ccc2oc3ccccc3c(=O)c2c1 ?
ROC1-CUL1 inh: -4

How did C=C(C)COc1ccccc1NC(=O)C1CC1 do in these assays?
ROC1-CUL1 inh: 5

How did CCSc1nc2sc(C)c(C)c2c(=O)[nH]1 do in these assays?
ROC1-CUL1 inh: -7

Results for COc1ccc(-c2nc3n(n2)C(c2ccc(O)cc2)C(C(=O)Nc2cccnc2)C(C)=N3)cc1OC (stereo not given) ?
ROC1-CUL1 inh: 12

Results for COc1cc(/C=C2\C(=O)NN(c3ccccc3)C2=O)cc(Cl)c1OCc1ccc(C)cc1 ?
ROC1-CUL1 inh: 39*

What do the screens show for `NC(=O)c1ccc(NC(=O)C2CCN(C(=O)c3ccccc3F)CC2)cc1`?
ROC1-CUL1 inh: 7

Results for COc1ccccc1-n1nc(C(C)=O)c(C(C)=O)c1C ?
ROC1-CUL1 inh: -1

How did O=c1ccc(=O)n(-c2cccc(Cl)c2)[nH]1 do in these assays?
ROC1-CUL1 inh: 6

What do the screens show for `COc1ccc(CCn2c(O)cc3nn(-c4nc5ccccc5s4)c(=O)c-3c2C)cc1`?
ROC1-CUL1 inh: 80*
